Rows were chosen to be rich in hits. Some 22% of all compounds tested hit in one or more screens of this group.
Cycloheximide cs = Cycloheximide Counterscreen for Small Molecule Inhibitors of Shiga Toxin | cell reporter, cycloheximide protein synthesis inhibition counterscreen | AID 2314, 2010 | max response, % | 12% of 300,000 active; in the data active = max response mostly above about 13%, no sharp cut-off; inactive = mostly below about 14%; also: read at 38.3 µM for the half of the compounds with a filed dose; 0% is about no effect
LmPK inh = qHTS Assay for Inhibitors of Leishmania Mexicana Pyruvate Kinase (LmPK). Q27686. purified LmPK, Kinase-Glo ATP luminescence, 1 h. Potency, µM (highest dose often 57.5 µM), for the others: at the top dose activity change, negative = inhibition, hits mostly inhibitors. 0.37% of 290,000 active. AID 1721, 2009; also: potency is read from the fitted curve at half-maximal effect; % is scaled to controls: 0 for no effect and ±100 for the full control effect
Target sequence (Q27686 whole entry, looked up): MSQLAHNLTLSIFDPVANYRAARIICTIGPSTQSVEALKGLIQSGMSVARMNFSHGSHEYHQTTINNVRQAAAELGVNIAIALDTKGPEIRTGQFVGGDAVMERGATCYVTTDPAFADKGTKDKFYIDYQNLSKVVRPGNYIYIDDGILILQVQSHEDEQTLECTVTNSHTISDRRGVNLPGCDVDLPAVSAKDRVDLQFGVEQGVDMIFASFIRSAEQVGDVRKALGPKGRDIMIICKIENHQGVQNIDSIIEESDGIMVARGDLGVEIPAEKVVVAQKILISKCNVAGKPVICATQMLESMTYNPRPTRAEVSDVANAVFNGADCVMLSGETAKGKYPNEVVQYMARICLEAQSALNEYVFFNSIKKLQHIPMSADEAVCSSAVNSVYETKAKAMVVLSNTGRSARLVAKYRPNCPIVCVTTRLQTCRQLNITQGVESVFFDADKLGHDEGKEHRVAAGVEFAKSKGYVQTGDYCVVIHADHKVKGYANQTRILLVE
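Kinase-Glo luminescence read after 1 h RT reaction of 0.1 nM LmPK with 0.5 mM PEP and 0.1 mM ADP. Activity scaled between uninhibited and enzyme-free controls.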
Shiga toxin inh = A qHTS for Small Molecule Inhibitors of Shiga Toxin; inhibition, % at 38.7 µM; Vero cells, Shiga toxin protein synthesis inhibition reporter; 9.2% of 290,000 active; in the data active = inhibition mostly above about 28%, no sharp cut-off; inactive = mostly below about 43%; also: 0% is about no effect
Pf growth 96h = Primary qHTS for delayed death inhibitors of the malarial parasite plastid, 96 hour incubation | P. falciparum luciferase reporter growth, 96 h | Potency, µM (doses to about 28.7 µM), inactives show at the top dose activity change, negative = inhibition, usual class: inhibitors | 6.9% of 320,000 active | AID 504834, 2011; also: potency is read from the fitted curve at half-maximal effect; % is scaled to controls: 0 for no effect and ±100 for the full control effect
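Compounds incubated with erythrocytes infected by luciferase-expressing P. falciparum (2% hematocrit, 0.05% parasitemia final) for 96 hours, 37 C in 5% CO2. Growth inhibition scored as decreased luciferase luminescence.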
Pf growth 48h = Primary qHTS for delayed death inhibitors of the malarial parasite plastid, 48 hour incubation; P. falciparum luciferase growth in erythrocytes, 48 h; Potency, µM (series often up to 28.7 µM), for inactives: top-dose activity change, negative = inhibition, usual class: inhibitors; 5.9% of 310,000 active; also: potency is read from the fitted curve at half-maximal effect; % is scaled to controls: 0 for no effect and ±100 for the full control effect
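Luciferase-expressing P. falciparum in infected erythrocytes (2% hematocrit, 0.1% parasitemia final) in RPMI 1640/0.5% Albumax were exposed to compound for 48 hours at 37 C, 5% CO2; growth read as luminescence.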
* = called active by the depositor; [ ] = another dose, or the depositor's remark. Unless noted, calls follow the shape of the dose curve; as a rule, active = well fitted inhibition curve with a large enough effect; inconclusive = small, poorly fitted or top-dose-only effect, or another doubt; inactive = no such curve, though single readings can be large or run the other way.

How did NC(N)=NC(=S)Nc1ccc(Cl)cc1 do in these assays?
Cycloheximide cs: 34*; LmPK inh: 7%; Shiga toxin inh: 39*; Pf growth 96h: 36%; Pf growth 48h: 38%

What do the screens show for `CCc1cc2cc(C(=O)Nc3ccc(C)cc3)sc2s1`?
Cycloheximide cs: 11; LmPK inh: 5%; Shiga toxin inh: 22; Pf growth 96h: 2.3µM*; Pf growth 48h: inconclusive

How did O=C(CCN1CCCC1)Nc1ccc(Br)cc1 do in these assays?
Cycloheximide cs: -1; LmPK inh: 0%; Shiga toxin inh: 8; Pf growth 96h: -15%; Pf growth 48h: 1%

What do the screens show for `COc1cc(CN2CCc3ccccc3C2)cc([N+](=O)[O-])c1O`?
Cycloheximide cs: -2; LmPK inh: 2%; Shiga toxin inh: -11; Pf growth 96h: -28%; Pf growth 48h: 0%

Results for CC(C)CCNC(=O)CN(Cc1ccccc1)C(=O)CCC(=O)Nc1ccccn1 ?
Cycloheximide cs: -1; LmPK inh: -1%; Shiga toxin inh: -7; Pf growth 96h: -28%; Pf growth 48h: 3%

Results for O=C(N/N=C/c1cccc2ccccc12)c1cc(C2CC2)[nH]n1 ?
Cycloheximide cs: 22*; LmPK inh: 10%; Shiga toxin inh: 75*; Pf growth 96h: -16%; Pf growth 48h: -5%

Results for COc1ccc([N+](=O)[O-])cc1NC(=O)Nc1ccc(OC)c(OC)c1 ?
Cycloheximide cs: 27; LmPK inh: -3%; Shiga toxin inh: 23; Pf growth 96h: 19%[5.75 µM]; Pf growth 48h: inconclusive

Results for COc1ccc(Cl)cc1NC(=S)N(CCN1CCOCC1)C1CCN(C(C)=O)CC1 ?
Cycloheximide cs: -2; LmPK inh: 8%; Shiga toxin inh: 19; Pf growth 96h: inconclusive; Pf growth 48h: 1%

How did COC(=O)c1cccc(NC(=O)NC23CC4CC(CC(C4)C2)C3)c1 do in these assays?
Cycloheximide cs: 10; LmPK inh: 1%; Shiga toxin inh: 7; Pf growth 96h: inconclusive

What do the screens show for `COc1ccc(C(=O)NCCC2=CCCCC2)cc1[N+](=O)[O-]`?
Cycloheximide cs: 24*; LmPK inh: 0%; Shiga toxin inh: 41*; Pf growth 96h: 25%; Pf growth 48h: 21%

How did c1ccc(CCSc2nccn2-c2ccccc2)cc1 do in these assays?
Cycloheximide cs: 52*; LmPK inh: -3%; Shiga toxin inh: 120*; Pf growth 96h: 423%; Pf growth 48h: 130%

What do the screens show for `Fc1ccc(-c2nnn(Cc3ccc(F)cc3Cl)n2)cc1`?
Cycloheximide cs: 24*; LmPK inh: -1%; Shiga toxin inh: 105*; Pf growth 96h: -7%; Pf growth 48h: 34%

What do the screens show for `Cc1ccc(-c2nc(S(=O)(=O)c3ccc(C)cc3)c(N(C)C)o2)cc1`?
Cycloheximide cs: -1; LmPK inh: 0%; Shiga toxin inh: -10; Pf growth 96h: inconclusive; Pf growth 48h: 2%

Results for Cc1cc(C)n2nc(C(=O)OCC(=O)N3CC(C)CC(C)C3)nc2n1 (configuration not stated) ?
Pf growth 96h: 30%; Pf growth 48h: 31%

Results for N#Cc1c(NC(=O)c2cccnc2)sc2c1CCC2 ?
Cycloheximide cs: 19*; LmPK inh: -3%; Shiga toxin inh: 58; Pf growth 96h: 101%

How did Cc1nnc(NS(=O)(=O)c2ccc(Br)cc2)s1 do in these assays?
Cycloheximide cs: -3; LmPK inh: 2%; Shiga toxin inh: -7; Pf growth 96h: inconclusive; Pf growth 48h: 0%

How did NC(=O)c1ccsc1NC(=O)CSc1nncs1 do in these assays?
Pf growth 96h: -16%; Pf growth 48h: 40%

Results for N#Cc1nc(-c2ccc(OCc3ccccc3)cc2)oc1NCCCn1ccnc1 ?
Cycloheximide cs: -1; LmPK inh: 12%; Shiga toxin inh: 11; Pf growth 96h: 15%[5.75 µM]; Pf growth 48h: 2.9µM*

How did CC(NS(=O)(=O)c1c(N)n(C)c(=O)n(C)c1=O)c1ccccc1 (configuration not stated) do in these assays?
Cycloheximide cs: 29*; LmPK inh: -4%; Shiga toxin inh: 57*; Pf growth 96h: 2%; Pf growth 48h: 3%

Bioassay records (PubChem)
